{
  "source": "PubChem BioAssay AID588324",
  "about": "(National Center for Advancing Translational Sciences (NCATS), 2011)",
  "note": "Records with an inconclusive call do not appear. The source made the active and inactive calls. Calls follow the shape of the dose curve; as a rule, active = well fitted inhibition curve with a large enough effect; inconclusive = small, poorly fitted or top-dose-only effect; inactive = flat fitted curve, though single readings scatter.",
  "data": [
    {"test_system": "Trypanosoma cruzi 6-phosphofructokinase", "assay": "Confirmatory Assay to Find Inhibitors of T. brucei phosphofructokinase: Counter Screen against T cruzi PFK", "settings": "ADP-Glo luminescence, 45 min; series mostly up to 57.5 µM", "text": "Various species of the protozoan family Trypanosomatidae are responsible for a range of serious human diseases in tropical and subtropical areas of the world. […] Many of the disorders caused by trypanosomatids are fatal if left untreated, but most currently used drugs are inefficient and toxic. […] Oxidative metabolism involving the mitochondrial tricarboxylic acid cycle and oxidative phosphorylation are repressed in these parasites, and recent RNA interference (RNAi) experiments have shown that even partial depletion of certain individual glycolytic enzymes can lead to the death of cultured parasites. One such glycolytic enzyme, phosphofructokinase (PFK), catalyzes the formation of fructose-1,6-bisphosphate (F1,6BP) and ADP from fructose-6-phosphate (F6P) and ATP, and in many metabolic circumstances makes an important contribution to the control of flux through the glycolytic pathway. As a specific glycolytic target, PFK is particularly attractive as it catalyzes the first irreversible step in glycolysis, and structural and kinetic studies have shown very substantial and essential differences from corresponding host enzymes, allowing for the discovery of parasite-selective inhibitors. Confirmed qHTS active compounds were tested against T cruzi PFK. A luminescent biochemical assay was performed that used luciferase-based nucleotide detection (ADP-Glo, Promega) to examine the effect of identified actives against another trypanosomal isoform of PFK, namely Trypansoma cruzi, for target specificity. The assay is identical in concept to the T. brucei PFK qHTS assay, but instead uses the T. cruzi isoform of PFK (expressed and purified by U. of Edinburgh). NIH Molecular Libraries Probe Production Network [MLPCN] NIH Chemical Genomics Center [NCGC] Grant: 1 R03 MH092153-01 PI Name: Malcolm Walkinshaw, University of Edinburgh\nSubstrate buffer was dispensed into white, solid 1536-well plates at 3 uL/well in 0.1M triethanolamine (TEA) buffer, pH 8.0, containing final concentrations of 5 mM MgCl2, 0.01% Tween20, 0.6mM fructose-6-phosphate (F6P) and 0.1mM ATP. Then, 23nl of compounds or DMSO were delivered to each well using a pin tool. One uL of T. cruzi PFK (0.1M TEA, 0.01% Tween20, 0.1% bovine serum albumin (BSA) and […] PFK, final concentrations) was then dispensed, and plates were incubated at room temperature for 45 min. The luminescent detection reagent, ADP-Glo (Promega), was then added in two steps: the first reagent, ADP-Glo (which converts remaining uncatalyzed ATP), was added at 2.5uL/well and incubated for ten minutes at room temperature, and the second component, Kinase Detection reagent (which converts ADP to ATP as a substrate for luciferase-based luminescence), was added immediately after at 5uL/well, followed by one final ten minute room temperature incubation. The plates were measured on a ViewLux plate reader for luminescent signal using a clear filter with a one second exposure. The %Activity was determined from the corrected luminescence values. 1x (1.25nM) and 0x PFK enzyme controls (untreated) were included to normalize %Activity of identified inhibitors; 0x enzyme values corresponded to 100%Activity (full inhibition), while 1x PFK enzyme values were used to normalize 0% Activity (no inhibition).", "values": [
      {"smiles": "Cc1cc(NS(=O)(=O)c2ccc(C(=O)NCc3ccc(Cl)c(Cl)c3)cc2)no1", "Potency": "2.91 µM (active)"},
      {"smiles": "Cc1cc(NS(=O)(=O)c2ccc(NC(=O)Cc3cccc(Cl)c3)cc2)no1", "Potency": "2.59 µM (active)"},
      {"smiles": "Cc1cc(NS(=O)(=O)Cc2ccc(NC(=O)Cc3ccc(Cl)c(Cl)c3)cc2)no1", "Potency": "3.26 µM (active)"},
      {"smiles": "Cc1cc(N[S+](=O)([O-])c2ccc(NC(=O)Cc3ccc(Cl)nc3)cc2)no1", "Potency": "20.6 µM (active)"},
      {"smiles": "O=C(Cc1ccc(Cl)c(Cl)c1)Nc1ccc(S(=O)(=O)Nc2ccccc2)cc1", "Potency": "16.3 µM (active)"},
      {"smiles": "O=C(Cc1ccc(Cl)c(Cl)c1)Nc1ccc(S(=O)(=O)Nc2ccn[nH]2)cc1", "Potency": "0.73 µM (active)"},
      {"smiles": "O=C(Cc1ccc(Cl)c(Cl)c1)Nc1ccc(S(=O)(=O)Nc2ccc(C(=O)O)cc2)cc1", "Potency": "0.291 µM (active)"},
      {"smiles": "Cc1cc(NS(=O)(=O)c2ccc(NC(=O)CCc3ccc(Cl)c(Cl)c3)cc2)no1", "Potency": "6.51 µM (active)"},
      {"smiles": "Cc1cc(NS(=O)(=O)c2ccc(NS(=O)(=O)Cc3ccc(Cl)c(Cl)c3)cc2)no1", "Potency": "inactive"},
      {"smiles": "Cc1cc(NS(=O)(=O)c2ccc(NC(=O)Cc3ccc(Cl)cc3)cc2)no1", "Potency": "1.46 µM (active)"},
      {"smiles": "Cc1cc(NS(=O)(=O)c2ccc(N(C)C(=O)Cc3ccc(Cl)c(Cl)c3)cc2)no1", "Potency": "1.3 µM (active)"},
      {"smiles": "Cc1cc(N[S+](=O)([O-])c2ccc3cc(NC(=O)Cc4ccc(Cl)c(Cl)c4)ccc3c2)no1", "Potency": "4.61 µM (active)"},
      {"smiles": "Cc1cc(NS(=O)(=O)c2ccc(NC(=O)Cc3ccc(C)c(C)c3)cc2)no1", "Potency": "6.51 µM (active)"},
      {"smiles": "Cc1cc(NS(=O)(=O)c2ccc(NC(=O)Cc3ccc4ccccc4c3)cc2)no1", "Potency": "1.83 µM (active)"},
      {"smiles": "O=C(Cc1ccc(Cl)c(Cl)c1)Nc1ccc(S(=O)(=O)Nc2cncnc2)cc1", "Potency": "0.73 µM (active)"},
      {"smiles": "O=C(Cc1ccc(Cl)c(Cl)c1)Nc1ccc(S(=O)(=O)Nc2ccon2)cc1", "Potency": "0.13 µM (active)"},
      {"smiles": "Cc1cc(NS(=O)(=O)c2ccc(NC(=O)Cc3ccc(Cl)c(F)c3)cc2)no1", "Potency": "0.651 µM (active)"},
      {"smiles": "Cc1cc(N(C)S(=O)(=O)c2ccc(NC(=O)Cc3ccc(Cl)c(Cl)c3)cc2)no1", "Potency": "2.06 µM (active)"},
      {"smiles": "Cc1cc(NS(=O)(=O)c2cccc(NC(=O)Cc3ccc(Cl)c(Cl)c3)c2)no1", "Potency": "16.3 µM (active)"},
      {"smiles": "Cc1cc(NS(=O)(=O)c2ccc(NCCc3ccc(Cl)c(Cl)c3)cc2)no1", "Potency": "16.3 µM (active)"},
      {"smiles": "O=C(Cc1ccc(Cl)c(Cl)c1)Nc1ccc(S(=O)(=O)O)cc1", "Potency": "0.461 µM (active)"},
      {"smiles": "Cc1cc(NS(=O)(=O)c2ccc(NC(=O)Cc3ccc(Cl)cc3Cl)cc2)no1", "Potency": "14.6 µM (active)"},
      {"smiles": "Cc1cc(NS(=O)(=O)c2ccc(NC(=O)Cc3ccc(Cl)c(Cl)c3)cc2)on1", "Potency": "0.231 µM (active)"},
      {"smiles": "Cc1cc(NC(=O)c2ccc(NC(=O)Cc3ccc(Cl)c(Cl)c3)cc2)no1", "Potency": "inactive"},
      {"smiles": "CN(C)c1cccc(NS(=O)(=O)c2ccc(NC(=O)Cc3ccc(Cl)c(Cl)c3)cc2)c1", "Potency": "11.6 µM (active)"},
      {"smiles": "Cc1cc(NS(=O)(=O)CCNC(=O)Cc2ccc(Cl)c(Cl)c2)no1", "Potency": "16.3 µM (active)"},
      {"smiles": "O=C(Cc1ccc(Cl)c(Cl)c1)Nc1ccc(S(=O)(=O)Nc2cccc(O)c2)cc1", "Potency": "1.63 µM (active)"},
      {"smiles": "Cc1cc(NS(=O)(=O)c2ccc(NC(=O)Cc3ccc(Cl)c(Cl)c3)cc2)n(C)n1", "Potency": "1.16 µM (active)"},
      {"smiles": "Cc1cc(NS(=O)(=O)c2ccc(NC(=O)Cc3ccc(Cl)c(C(F)(F)F)c3)cc2)no1", "Potency": "0.919 µM (active)"},
      {"smiles": "Cc1cc(NS(=O)(=O)c2ccc(NC(=O)Cc3ccc(C)c(F)c3)cc2)no1", "Potency": "4.61 µM (active)"},
      {"smiles": "COc1ccc(CC(=O)Nc2ccc(S(=O)(=O)Nc3cc(C)on3)cc2)cc1OC", "Potency": "inactive"},
      {"smiles": "O=C(Cc1ccc(Cl)c(Cl)c1)Nc1ccc(S(=O)(=O)Nc2cccc(C(=O)O)c2)cc1", "Potency": "0.58 µM (active)"},
      {"smiles": "Cc1cc(NS(=O)(=O)c2ccc(NC(=O)Cc3ccc(Cl)c(Cl)c3)cc2)no1", "Potency": "0.231 µM (active)"},
      {"smiles": "CCOC(=O)c1cccc(NS(=O)(=O)c2ccc(NC(=O)Cc3ccc(Cl)c(Cl)c3)cc2)c1", "Potency": "inactive"},
      {"smiles": "Cc1cc(NC(=O)c2csc(NC(=O)Cc3ccc(Cl)c(Cl)c3)n2)no1", "Potency": "inactive"}
    ]}
  ]
}
